The values below come from ChEMBL document CHEMBL3988442, “University of Dundee, Small-Polar-MMV Screening Library” (2021).

Structures are written as SMILES. In all, about 69,000 compounds went through this assay and about 1,000 (1.4%) showed an effect of 50% or more. For the sample, strong results were picked, then their nearest neighbours and some compounds at random.

For this experiment, the system named is Leishmania donovani. The experiment in a line: Leishmania intramacrophage assay. The class given is functional, organism-based. Further details: scale not given: in the data most compounds retested in dose-response had high values.

Turning to `CC1(C)CN(C(CNS(C)(=O)=O)c2ccc(Cl)cc2)CCO1` (stereo unspecified), the “Percent Effect” value (30.3 µM, […]) was determined as 30.45%. The same measure, in the same setting: in the case of `O=C(Cc1ccc(F)cc1)N1CCn2c(Cn3cncn3)cnc2C1` it was 5.226%. With `CCc1nc2n(n1)CC(NCc1nc(-c3ccccn3)no1)CC2` (stereo unspecified), for the setting “30 µM”, the “Percent Effect” value was -15.89%. Turning to `Cc1nccn1CC1CCCN(C(=O)Cc2ccsc2)C1` (stereo unspecified), for the setting “30.3 µM, […]”, the “Percent Effect” value was 72.54%.

`CC(=O)N1CC(C(=O)N2CCCC(Cn3ccnc3C)C2)C1` (stereo unspecified): the “Percent Effect” value (30.3 µM, […]) was found to be 46.71%. Same read-out and setting: in the case of `Cc1noc(C)c1CC(=O)N1CCCC(Cn2ccnc2C)C1` (stereo unspecified) it was 14.7%; in that of `COc1ccc(CN2CCN(S(=O)(=O)c3cc(C(=O)O)cs3)CC2)cc1`, 15%; in that of `Cn1cc(C(=O)N2CC[C@@H]3[C@@H]2CCN3c2ccccn2)cn1`, 28.1%. Same read-out and setting: in the case of `CC(=O)NCCCOc1c(C)cccc1Cl` it was 16.58%.

For the compound `Cc1ccc(C(=O)N2CCC3(CCC(=O)N(CCN(C)C)C3)CC2)nc1`, for the setting “30.3 µM, […]”, the “Percent Effect” value worked out at 0.8363%.

As for `CCN1CCCC1Cn1ccc2ccc(C(=O)OC)cc2c1=O` (stereo unspecified), the “Percent Effect” value (30.3 µM, […]) was -29.19%.

As to `CCc1ccc2nc(NCCCN(CCO)CCO)cc(C)c2c1`, the “Percent Effect” value (30.3 µM, […]) was determined as 97.87%.

For the compound `CCc1ccc2nc(NCC(O)CO)cc(C)c2c1` (stereo unspecified), for the setting “30.3 µM, […]”, the “Percent Effect” value stood at 21.82%. For the compound `CCc1ccc2nc(NCCOCCO)cc(C)c2c1`, the “Percent Effect” value (30.3 µM, […]) came to 19.28%.

In the case of `CCc1ccc(CN2Cc3nccn3CC(Cn3cncn3)C2)o1.O=C(O)C(F)(F)F` (stereo unspecified), the “Percent Effect” value (30.3 µM, […]) is 27.46%. In the case of `COc1cccc(COCC(=O)N2CCC(CC(N)=O)CC2)c1`, for the setting “30 µM, 30.03 µM”, the “Percent Effect” value is recorded as -26.96%. `Cc1c(C)n(Cc2ccccn2)c2nc3c(c(N)c12)CCCCCC3`: for the setting “30.3 µM, […]”, the “Percent Effect” value is 8.308%.

On to `Cc1c(C)n(-c2ccccn2)c2nc3c(c(N)c12)CCCC3`, for which, for the setting “30 µM, 30.03 µM”, the “Percent Effect” value was determined as 43.5%. As for `Cc1c(C)n(-c2ccccn2)c2nc3c(c(N)c12)CCCCC3`, the “Percent Effect” value (30.3 µM, […]) came out at 70.72%. `CC1CN(C)c2ccccc2CN1C(=O)c1ccc[nH]1` (stereo unspecified): where the note is “30 µM, 30.03 µM”, the “Percent Effect” value came out at 18.04%. Regarding `COCCn1cnc2ccc(NC(=O)c3ccc(OC)cc3)cc2c1=O`, the “Percent Effect” value (30.3 µM, […]) is recorded as 23.03%. As for `Cn1ccnc1COc1ccc(COC(=O)C2CCCO2)cc1` (stereo unspecified), the “Percent Effect” value (30.3 µM, […]) is -0.4672%. The same measure, in the same setting: with `Cc1c(CC(C#N)C(=O)Nc2cccc(O)c2)cnn1C` (stereo unspecified) the figure was -22.11%; with `COc1ccc(Cl)cc1NC(=O)N1CCc2nc(NC(C)=O)sc2C1`, 55.24%.

`COc1ccc(Cl)cc1NC(=O)CN1CCc2nc(NC(C)=O)sc2C1`: the “Percent Effect” value (30.3 µM, […]) is -8.893%. With `COC(=O)Nc1nc2c(s1)CN(C(=O)NCc1cccs1)CC2`, the “Percent Effect” value (30.3 µM, […]) is reported as -0.9773%. On to `Cn1ccnc1CN1CCCN(C(=O)c2ccc(O)nc2)CC1`, for which, for the setting “30 µM”, the “Percent Effect” value is recorded as 25.73%.

Take `Cc1nc2sccn2c1CN(CCCN(C)C)Cc1ccco1.O=C(O)CC(O)(CC(=O)O)C(=O)O`: the “Percent Effect” value (30.3 µM, […]) came to 41.01%. The same measure, in the same setting: with `CC[C@@]1(O)CCN(C(=O)CCc2cnn(C)c2)C[C@H]1O` the figure was 28.56%; with `COc1ccc(C(C)NCc2nnc(C)s2)cc1F` (stereo unspecified), 13.85%; with `COc1ccc(C(C)NCCc2ccc(NC(C)=O)cc2)cc1F` (stereo unspecified), 23.19%.

In the case of `COc1ccc(C(C)NCCC(N)=O)cc1F` (stereo unspecified), the “Percent Effect” value (30.3 µM, […]) amounted to 52.68%. On the same count and under the same terms, in the case of `CCSc1cc(C(=O)NCCc2nnc(-c3ccco3)[nH]2)ccn1` it was -0.0887%; in that of `CN(CCn1nc2ccccn2c1=O)CC(=O)N(C)C1CCCCC1`, 4.76%.

As for `Cc1nc(N2CCCC2)ncc1-c1cc(O)nc(N2CCCC2)n1`, the “Percent Effect” value (30 µM, 30.03 µM) was 15.83%. As to `Cc1nc(N2CCCC2)ncc1-c1cc(O)nc(N2CCCCC2)n1`, for the setting “30.3 µM, […]”, the “Percent Effect” value was -14.51%. Still for that read-out and setting: in the case of `Cc1nc(N2CCCC2)ncc1-c1cc(O)nc(N2CCN(C)CC2)n1` it was 59.07%.

`CCCS(=O)(=O)NC(=O)c1sc(C2CCCC2)nc1C`: under “30.3 µM, […]”, the “Percent Effect” value stood at 11.93%. For the compound `COCCNC(=O)C[C@@H]1COC[C@H]2CN(C(=O)c3cnccn3)C[C@@H]12`, under “30 µM, 30.03 µM”, the “Percent Effect” value stood at 9.909%. On to `COCCNC(=O)C[C@@H]1COC[C@H]2CN(C(=O)COC)C[C@@H]12`, for which, for the setting “30.3 µM, […]”, the “Percent Effect” value came to 51.2%. On to `COCCNC(=O)C[C@@H]1COC[C@H]2CN(C(=O)C3CCOCC3)C[C@@H]12`, for which, for the setting “30.3 µM, […]”, the “Percent Effect” value is 11.97%. Regarding `COC(=O)C(c1ccccc1)N(C)C(=O)c1ccnc(C)n1` (stereo unspecified), the “Percent Effect” value (30 µM) came out at 22.67%. For `Cc1ccccc1-n1ccc2nc(N3CCCC3)ncc2c1=O`, the “Percent Effect” value (30.3 µM, […]) was 13.99%. Same read-out and setting: with `CS(=O)(=O)CC(=O)N(CCN1CCOCC1)Cc1ccco1` the figure was -78.1%; with `COCCN1CCC2(CC1)CC(NC(=O)COC)c1ccccc1O2.O=C(O)C(F)(F)F` (stereo unspecified), 15.07%; with `COCCN1CCC2(CC1)CC(NC(=O)CC1CC1)c1ccccc1O2.O=C(O)C(F)(F)F` (stereo unspecified), -12.69%. On the same count and under the same terms, in the case of `COCCN1CCC2(CC1)CC(NCc1cncn1C)c1ccccc12.O=C(O)C(F)(F)F.O=C(O)C(F)(F)F` (stereo unspecified) it was 17.77%. For `Cn1cncc1CNC1CC2(CCN(CC3CC3)CC2)c2ccccc21.O=C(O)C(F)(F)F.O=C(O)C(F)(F)F` (stereo unspecified), the “Percent Effect” value (30.3 µM, […]) was 22.11%. The same measure, in the same setting: in the case of `Cc1ccc(CNC2CC3(CCN(CCO)CC3)c3ccccc32)s1.O=C(O)C(F)(F)F.O=C(O)C(F)(F)F` (stereo unspecified) it was 81.48%.

With `Cc1ccc2c(c1)C(N1CCOCC1)CC21CCNCC1` (stereo unspecified), the “Percent Effect” value (30.3 µM, […]) came to 55.92%. For the compound `CCC(=O)N1CCC2(CC1)CC(N1CCOCC1)c1cc(C)ccc12.O=C(O)C(F)(F)F` (stereo unspecified), the “Percent Effect” value (30.3 µM, […]) came out at 12%. Same read-out and setting: in the case of `COCC(=O)NC1CC2(CCN(CCO)CC2)c2ccccc21.O=C(O)C(F)(F)F` (stereo unspecified) it was 8.463%; in that of `COCCN1CCC2(CC1)CC(NCc1ccc(C)s1)c1ccccc12.O=C(O)C(F)(F)F.O=C(O)C(F)(F)F` (stereo unspecified), 59.95%; in that of `Cc1cccc(CNC2CC3(CCN(CCO)CC3)c3ccccc32)n1.O=C(O)C(F)(F)F.O=C(O)C(F)(F)F` (stereo unspecified), 9.361%. Still for that read-out and setting: with `COCCN1CCC2(CC1)CC(NC(=O)CN(C)C)c1ccccc1O2.O=C(O)C(F)(F)F.O=C(O)C(F)(F)F` (stereo unspecified) the figure was 52.21%; with `Cc1ccc2c(c1)C1(CCNCC1)CC2N1CCOCC1` (stereo unspecified), 11.46%.
